Out of some 5,500 compounds screened, about 2,000 (36%) were called active. Inconclusive results (about 18%) are left out. Rule as the data show it: active = normalized growth mostly below about 0.91 (no sharp cut-off); inconclusive = no clear call, values can overlap the other calls; inactive = mostly above about 0.92. Some of the results follow.
Assay: chemical genetic growth profiling, strain panel (AID 1159580);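 also: tested at 20 µM; growth read once vehicle control cultures reached saturation at 30 °C; 1 = growth at the plate median or of vehicle wells; lower values mean less growth of the strain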
Settings: growth OD

Measured: normalized growth

COC(=O)[C@H]1[C@H]2C[C@H]3c4[nH]c5cc(OC)ccc5c4CCN3C[C@H]2C[C@@H](OC(=O)c2cc(OC)c(OC)c(OC)c2)[C@@H]1OC
inactive: S. cerevisiae deletion strains, locus YKL009W, strain mrt4, stronger effect = lower value 0.991 | S. cerevisiae deletion strains, locus YKL068W, stronger effect = lower value 0.995 | S. cerevisiae deletion strains, locus YKL085W, strain MDH1 (second series), stronger effect = lower value 1 | S. cerevisiae deletion strains, locus YKL085W, strain MDH1, stronger effect = lower value 1 | S. cerevisiae deletion strains, locus YKL160W, strain elf1, stronger effect = lower value 0.995 | S. cerevisiae deletion strains, locus YKR001C, strain vps1, stronger effect = lower value 1.01 | S. cerevisiae deletion strains, locus YKR026C, strain gcn3, stronger effect = lower value 0.994 | S. cerevisiae deletion strains, locus YKR091W, strain srl3, stronger effect = lower value 1.02 | S. cerevisiae deletion strains, locus YLL001W, strain dnm1, stronger effect = lower value 1.03 | S. cerevisiae deletion strains, locus YLL026W, stronger effect = lower value 1.02 | S. cerevisiae deletion strains, locus YLL041C, strain sdh2, stronger effect = lower value 1.01 | S. cerevisiae deletion strains, locus YLR027C, strain aat2, stronger effect = lower value 1.01 | S. cerevisiae deletion strains, locus YLR039C, strain RIC1, stronger effect = lower value 0.971 | S. cerevisiae deletion strains, locus YLR058C, strain SHM2, stronger effect = lower value 0.992 | S. cerevisiae deletion strains, locus YLR102C, strain apc9, stronger effect = lower value 0.981 | S. cerevisiae deletion strains, locus YLR113W, strain HOG1, stronger effect = lower value 0.988 | S. cerevisiae deletion strains, locus YLR221C, strain rsa3, stronger effect = lower value 1 | S. cerevisiae deletion strains, locus YLR258W, strain gsy2, stronger effect = lower value 1.01 | S. cerevisiae deletion strains, locus YLR262C, strain YPT6 (second series), stronger effect = lower value 1 | S. cerevisiae deletion strains, locus YLR262C, strain YPT6, stronger effect = lower value 1 | S. cerevisiae deletion strains, locus YLR268W, strain sec22, stronger effect = lower value 0.987 | S. cerevisiae deletion strains, locus YLR320W, strain mms22, stronger effect = lower value 1.01 | S. cerevisiae deletion strains, locus YLR330W, strain CHS5, stronger effect = lower value 0.992 | S. cerevisiae deletion strains, locus YLR342W, strain FKS1 (second series), stronger effect = lower value 1.04 | S. cerevisiae deletion strains, locus YLR342W, strain FKS1, stronger effect = lower value 1.01 | S. cerevisiae deletion strains, locus YLR357W, strain rsc2, stronger effect = lower value 1 | S. cerevisiae deletion strains, locus YLR370C, strain arc18, stronger effect = lower value 1.01 | S. cerevisiae deletion strains, locus YLR371W, strain rom2, stronger effect = lower value 1 | S. cerevisiae deletion strains, locus YLR384C, strain iki3, stronger effect = lower value 0.998 | S. cerevisiae deletion strains, locus YLR418C, strain cdc73, stronger effect = lower value 0.998 | S. cerevisiae deletion strains, locus YML016C, strain PPZ1, stronger effect = lower value 0.998 | S. cerevisiae deletion strains, locus YML032C, strain rad52, stronger effect = lower value 0.991 | S. cerevisiae deletion strains, locus YML120C, strain ndi1, stronger effect = lower value 1.01 | S. cerevisiae deletion strains, locus YML124C, strain tub3, stronger effect = lower value 1.01 | S. cerevisiae deletion strains, locus YMR058W, strain fet3, stronger effect = lower value 1.01 | S. cerevisiae deletion strains, locus YMR078C, strain ctf18, stronger effect = lower value 1 | S. cerevisiae deletion strains, locus YMR125W, strain sto1, stronger effect = lower value 1.02 | S. cerevisiae deletion strains, locus YMR129W, stronger effect = lower value 0.999 | S. cerevisiae deletion strains, locus YMR205C, strain PFK2, stronger effect = lower value 1.02 | S. cerevisiae deletion strains, locus YMR223W, strain ubp8, stronger effect = lower value 1.02 | S. cerevisiae deletion strains, locus YMR231W, strain pep5, stronger effect = lower value 1.01 | S. cerevisiae deletion strains, locus YMR263W, strain SAP30, stronger effect = lower value 0.98 | S. cerevisiae deletion strains, locus YMR307W, strain GAS1, stronger effect = lower value 1.16 | S. cerevisiae deletion strains, locus YNL067W, strain RPL9B, stronger effect = lower value 0.961 | S. cerevisiae deletion strains, locus YNL071W, strain lat1, stronger effect = lower value 1.02 | S. cerevisiae deletion strains, locus YNL128W, strain TEP1, stronger effect = lower value 0.954 | S. cerevisiae deletion strains, locus YNL153C, strain GIM3, stronger effect = lower value 0.99 | S. cerevisiae deletion strains, locus YNL183C, strain NPR1, stronger effect = lower value 0.909 | S. cerevisiae deletion strains, locus YNL209W, strain ssb2, stronger effect = lower value 1.01 | S. cerevisiae deletion strains, locus YNL233W, strain BNI4, stronger effect = lower value 0.981 | S. cerevisiae deletion strains, locus YNL248C, strain rpa49, stronger effect = lower value 1 | S. cerevisiae deletion strains, locus YNL250W, strain rad50, stronger effect = lower value 0.985 | S. cerevisiae deletion strains, locus YNL271C, strain bni1, stronger effect = lower value 1.02 | S. cerevisiae deletion strains, locus YNL298W, strain CLA4, stronger effect = lower value 0.996 | S. cerevisiae deletion strains, locus YNL307C, strain MCK1, stronger effect = lower value 0.987 | S. cerevisiae deletion strains, locus YNL322C, strain KRE1 (second series), stronger effect = lower value 1.01 | S. cerevisiae deletion strains, locus YNL322C, strain KRE1, stronger effect = lower value 1 | S. cerevisiae deletion strains, locus YNR049C, strain mso1, stronger effect = lower value 1.02 | S. cerevisiae deletion strains, locus YNR052C, strain pop2, stronger effect = lower value 0.995 | S. cerevisiae deletion strains, locus YOL012C, strain htz1 2.11 | S. cerevisiae deletion strains, locus YOL147C, strain pex11, stronger effect = lower value 0.984 | S. cerevisiae deletion strains, locus YOR001W, strain rrp6, stronger effect = lower value 1.01 | S. cerevisiae deletion strains, locus YOR061W, strain CKA2, stronger effect = lower value 0.998 | S. cerevisiae deletion strains, locus YOR069W, strain VPS5, stronger effect = lower value 1 | S. cerevisiae deletion strains, locus YOR070C, strain gyp1, stronger effect = lower value 1.02 | S. cerevisiae deletion strains, locus YOR080W, strain dia2, stronger effect = lower value 1.01 | S. cerevisiae deletion strains, locus YOR083W, strain WHI5, stronger effect = lower value 0.987 | S. cerevisiae deletion strains, locus YOR106W, strain vam3, stronger effect = lower value 1 | S. cerevisiae deletion strains, locus YOR136W, strain idh2, stronger effect = lower value 0.997 | S. cerevisiae deletion strains, locus YOR144C, strain elg1, stronger effect = lower value 1.01 | S. cerevisiae deletion strains, locus YOR184W, strain ser1, stronger effect = lower value 1.01 | S. cerevisiae deletion strains, locus YOR231W, strain MKK1, stronger effect = lower value 0.948 | S. cerevisiae deletion strains, locus YOR265W, strain rbl2, stronger effect = lower value 1.02 | S. cerevisiae deletion strains, locus YOR270C, strain vph1, stronger effect = lower value 1.08 | S. cerevisiae deletion strains, locus YOR290C, strain snf2, stronger effect = lower value 0.971 | S. cerevisiae deletion strains, locus YOR316C, strain cot1, stronger effect = lower value 0.989 | S. cerevisiae deletion strains, locus YPL051W, strain arl3, stronger effect = lower value 0.977 | S. cerevisiae deletion strains, locus YPL055C, strain LGE1, stronger effect = lower value 0.978 | S. cerevisiae deletion strains, locus YPL078C, strain atp4, stronger effect = lower value 1 | S. cerevisiae deletion strains, locus YPL106C, strain sse1, stronger effect = lower value 0.999 | S. cerevisiae deletion strains, locus YPL240C, strain hsp82, stronger effect = lower value 1.03 | S. cerevisiae deletion strains, locus YPL256C, strain CLN2, stronger effect = lower value 0.977 | S. cerevisiae deletion strains, locus YPR119W, strain clb2, stronger effect = lower value 0.994 | S. cerevisiae deletion strains, locus YPR141C, strain kar3, stronger effect = lower value 1.01 | S. cerevisiae deletion strains, locus YPR163C, strain tif3, stronger effect = lower value 0.989 | S. cerevisiae deletion strains, locus YPR167C, strain met16, stronger effect = lower value 0.998 | S. cerevisiae deletion strains, strain wtn01, stronger effect = lower value 0.992 | S. cerevisiae strains, strain wild type, stronger effect = lower value 1
